Screens from PubChem.
This is a sample that favours compounds with a hit; in the whole collection about 10% have one here.
HEK293 tox = kills HEK 293 cells; HEK 293 viability, ATP luminescence (CellTiter-Glo), 48-72 h; Potency, µM (highest dose often 115 µM), without a hit: top-dose activity change, negative = cytotoxicity, actives largely listed as inhibitors; 6.6% of 94,000 active; further: potency means the concentration at half of the fitted maximal effect; on the % scale 0 is the no-effect control and ±100 the full control effect; nearly all actives have a fitted effect of over 60% in size
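Read-out: CellTiter-Glo ATP luminescence. Cells: HEK 293, 250 cells/well. Exposure: 48 or 72 hr, 37 degree Celsius.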
GPT2 inh = GPT2 alanine aminotransferase inhibition | Q8TD30 | Recombinant GPT2, coupled pyruvate oxidase/HRP Amplex Red fluorescence | Potency, µM (series often up to 57.7 µM), for inactives: at the highest dose activity change, negative = inhibition, usual class: inhibitors | 0.25% of 100,000 active | AID 1671188; further: potency means the concentration at half of the fitted maximal effect; on the % scale 0 is the no-effect control and ±100 the full control effect; nearly all actives have a fitted effect of over 60% in size
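Fluorescence read-out: pyruvate from GPT2 turnover coupled to pyruvate oxidase, HRP and Amplex Red (0.2mM ThPP, 0.2U/mL PO and HRP, 50uM Amplex final). Substrates 250uM a-KG, 2mM L-alanine; enzyme 10ng/uL; 30 min RT.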
NIH3T3 tox = NIH 3T3 cell cytotoxicity; NIH 3T3 viability, CellTiter-Glo ATP luminescence, 48-72 h; Potency, µM (highest dose often 96.7 µM), for the others: top-dose activity change, negative = cytotoxicity, usual class: inhibitors; 4.3% of 94,000 active; AID 1345082; further: potency means the concentration at half of the fitted maximal effect; on the % scale 0 is the no-effect control and ±100 the full control effect; nearly all actives have a fitted effect of over 55% in size
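Viability of NIH 3T3 cells after 48 or 72 hr compound treatment at 37 °C was assessed by CellTiter-Glo, with luminescence imaged following a 10 min room-temperature step.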
FLuc inh = inhibitors of firefly (Photinus pyralis) luciferase. P08659. purified P. pyralis luciferase, luminescence, biochemical. Potency, µM (titrated, usually from 115 µM), hits mostly inhibitors. 2.5% of 76,000 active. AID 1347043; further: potency means the concentration at half of the fitted maximal effect; on the % scale 0 is the no-effect control and ±100 the full control effect; nearly all actives have a fitted effect of over 65% in size
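FLuc 10nM, D-luciferin 10uM, ATP 10uM, Mg acetate 10mM, Tris acetate pH 7.5, Tween/BSA; cpd qHTS; enzyme added last; CCD luminescence.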
NPR1 antag = antagonists of human natriuretic peptide receptor Npr1. Potency, µM (top dose mostly 46.3 µM), for the others: at the highest dose activity change, negative = inhibition, usual class: inhibitors. 1.6% of 76,000 active. AID 1347048. P16066. HEK293 hNpr1 GloSensor cGMP, ANP-stimulated luminescence; calls by dose curve; further: potency means the concentration at half of the fitted maximal effect; on the % scale 0 is the no-effect control and ±100 the full control effect; nearly all actives have a fitted effect of over 60% in size
Target sequence (P16066 whole entry, looked up): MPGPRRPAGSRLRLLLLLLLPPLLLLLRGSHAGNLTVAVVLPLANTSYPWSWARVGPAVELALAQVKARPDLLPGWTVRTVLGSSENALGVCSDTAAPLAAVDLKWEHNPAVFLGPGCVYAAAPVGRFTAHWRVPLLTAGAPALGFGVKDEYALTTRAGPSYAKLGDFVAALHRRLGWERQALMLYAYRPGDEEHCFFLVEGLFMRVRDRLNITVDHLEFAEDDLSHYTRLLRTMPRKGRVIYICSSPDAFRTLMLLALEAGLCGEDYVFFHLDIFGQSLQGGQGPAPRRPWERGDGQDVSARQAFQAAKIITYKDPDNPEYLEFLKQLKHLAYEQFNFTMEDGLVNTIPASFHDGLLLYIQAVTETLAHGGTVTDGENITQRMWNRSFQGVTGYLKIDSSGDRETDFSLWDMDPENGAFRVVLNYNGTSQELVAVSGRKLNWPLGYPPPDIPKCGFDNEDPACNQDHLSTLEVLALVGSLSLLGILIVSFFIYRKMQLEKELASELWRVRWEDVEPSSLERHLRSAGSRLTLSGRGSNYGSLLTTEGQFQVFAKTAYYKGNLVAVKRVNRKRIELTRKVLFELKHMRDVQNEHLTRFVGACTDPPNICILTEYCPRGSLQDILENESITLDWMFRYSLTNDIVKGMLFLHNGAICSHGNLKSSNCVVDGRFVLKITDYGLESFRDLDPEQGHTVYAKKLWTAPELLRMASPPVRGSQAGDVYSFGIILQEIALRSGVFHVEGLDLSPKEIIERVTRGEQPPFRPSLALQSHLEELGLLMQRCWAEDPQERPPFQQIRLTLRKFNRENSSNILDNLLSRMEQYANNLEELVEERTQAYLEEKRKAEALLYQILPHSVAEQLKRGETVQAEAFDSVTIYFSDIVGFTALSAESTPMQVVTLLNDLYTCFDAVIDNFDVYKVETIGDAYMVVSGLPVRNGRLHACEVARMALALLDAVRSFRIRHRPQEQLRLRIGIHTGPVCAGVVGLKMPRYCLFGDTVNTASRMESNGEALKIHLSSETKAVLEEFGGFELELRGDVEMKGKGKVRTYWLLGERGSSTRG
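Compound pre-incubated 30 min at room temperature on GloSensor-loaded HEK293 cells stably carrying hNpr1 and the pGS-40F cGMP biosensor. Stimulation uses hNppA at 0.1 nM final; luminescence is taken at baseline and 20 min post-agonist.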
GPT2 conf = human alanine aminotransferase 2 inhibition, confirmatory; 90% of 95 active; GPT2 enzyme, coupled Amplex Red pyruvate fluorescence; Potency, µM, most hits filed as inhibitors; shares compounds with GPT2 inh
Active calls of the source: *; i = inactive; ? = inconclusive; · = no result shown; ! = a repeat was not active; [ ] = another dose, or the depositor's remark. Unless noted, the call rests on the fitted dose curve; in most records, active means well fitted curve in the direction sought with a large enough effect; inconclusive means small, poorly fitted or top-dose-only effect, or another doubt; inactive means no such curve, though single readings can be large; an effect the other way counts as inactive or inconclusive.

SMILES	HEK293 tox	GPT2 inh	NIH3T3 tox	FLuc inh	NPR1 antag	GPT2 conf
c1ccc(CCN2CCNc3cc(Nc4ccc(N5CCOCC5)cc4)ncc3C2)cc1	50µM*	14µM*	35µM*	i	-5%[70.6 µM]	6.3*
CN(CCc1nc2ccc(Cl)cc2[nH]1)c1cc(C2CC(O)C2)nc(N)n1 (centres undefined)	-6%	0%	-12%	i	-8%	·
COc1ccc(C2Cn3cnc(C(=O)N4CCC(C(=O)NCc5ccco5)CC4)c3CO2)cc1 (centres undefined)	4%	i	i	i	-7%	·
OCCN(CCO)c1nc(N2CCCCC2)c2nc(N(CCO)CCO)nc(N3CCCCC3)c2n1	·	6.3µM*!	·	·	·	1.7*
COc1cc(N2CCC(O)CC2)ccc1Nc1cc(Nc2ccccc2S(=O)(=O)C(C)C)c2cc[nH]c2n1	·	3.4µM*!	·	·	·	3.4*
c1ccc(Nc2cc3c(cn2)NCCN(Cc2ccsc2)C3)cc1	?	?	?	i	-3%[70.6 µM]	2.5*
O=C(Nc1cc(C2CC2)nn1-c1ccccc1)c1ccccc1Cl	-18%	-3%	-14%	·	·	·
COc1cc(F)ccc1-c1cc(C(=O)NCc2ccnc(N)c2)c2c(c1)ncn2C	?	-8%[88.5 µM]	?	?	-13%[70.6 µM]	·
Cn1nccc1C(=O)N1C[C@@H]2CCCN3CCC[C@@H]([C@H]23)[C@H]1CCCC(=O)N1CCOCC1	-3%	i	i	i	0%	·
COc1ccc(CC(=O)N2CCCN(S(C)(=O)=O)c3ccccc32)cc1OC	-4%	i	-13%	i	-3%	·
COc1cc(N2CCOCC2)ccc1Nc1ncc(F)c(Nc2ccccc2NS(C)(=O)=O)n1	·	3.2µM*	·	·	·	1.9*
O=C(NCc1cccc(C(F)(F)F)c1)[C@@H]1CCCN1c1nccc(Nc2ccccc2Cl)n1	?	-18%	?	·	·	·
O=C(c1cccs1)N1CCOc2ccc(N3CCCC3)cc2C1	18µM*	1.3µM*	?	·	·	1.4*
Cc1cc2c(N3CCCC3)nc(N3CCCC3)nc2n1C	·	?	·	·	·	?
COc1cccc(CN2CCC(N3CCCNC3=O)CC2)c1	-3%[172 µM]	1%[88.5 µM]	-13%[138 µM]	i	0%[70.6 µM]	·
CCc1nc(C(N)=O)c(Nc2ccc(N3CCC(N4CCN(C)CC4)CC3)c(OC)c2)nc1NC1CCOCC1	·	8.6µM*	·	·	·	3.1*
O=C(c1cc2c(s1)CCC(C(=O)N1CCN(C3CCCC3)CC1)C2)N1CCCCCC1 (centres undefined)	?	1%	?	i	-2%	·
COc1ccc(NC2CCCN(C(=O)C(=O)CC(C)C)C2)cc1OC (centres undefined)	1%	22µM*	2%	i	2%	3.4*
CN(C)C(=O)c1cc2c(s1)CCC(C(=O)Nc1ccc(F)c(Cl)c1)C2 (centres undefined)	?	i	?	i	-21%	·
CCOc1ccccc1CN1CCC2(CCN(C(=O)Cc3cccc(Cl)c3)CC2)Oc2ccccc21	-18%	i	-12%	i	-1%	·
COc1ccc(CN2CCNc3cnc(Nc4ccccc4)cc3C2)cn1	?	?	?	i	-4%[70.6 µM]	3.1*
COc1cccc(CNC(=O)c2cc(-c3ccc(Cl)cc3Cl)nc3c2cnn3C)c1	?	i	?	·	·	·
COc1ccc(-c2ccc3c(c2)C(=O)N2CCN(C(=O)c4cccc(F)c4)C[C@@H]2C(=O)N3)cc1	?	-27%	-31%	?	-7%	·
Oc1ccccc1CN1CCNc2cnc(Nc3ccccc3)cc2C1	?	6.3µM*	?	i	?	6.3*
COc1ccc(-c2cc(C[C@@H]3C[C@H](NC(=O)c4ccccc4)C3(C)C)no2)cc1	?	-11%[88.5 µM]	?	i	?	·
SMILES	HEK293 tox	GPT2 inh	NIH3T3 tox	FLuc inh	NPR1 antag	GPT2 conf
O=C(c1ccccc1F)N1CC2CC(C1)[C@H]1CCCC(=O)N1C2 (some centres undefined)	1%	i	1%	i	2%	·
CN(C)c1ccc(Nc2nc(N)n(C(=O)c3c(F)cccc3F)n2)cc1	·	3.2µM*	·	·	·	1.2*
COc1cc(N2CCC(C(N)=O)CC2)ccc1Nc1nc(N)c(Cl)c(Nc2ccccc2S(=O)(=O)C(C)C)n1	·	1.4µM*	·	·	·	3.9*
COCC(=O)N1CCC(O)(c2csc(CN3CCN(c4ccccn4)CC3)n2)CC1	3%[172 µM]	-8%[88.5 µM]	3%[174 µM]	i	11%[70.6 µM]	·
CN(Cc1ccc2nonc2c1)Cc1cn(-c2ccccc2)nn1	?	-1%[11.5 µM]	-12%	i	4%	·
CN(C)c1ccc2c(c1)CN(C(=O)c1cnccn1)CCO2	-4%	?	-19%	·	·	0.86*
Cn1ccc(C(=O)N2CC(CNC(=O)Nc3ccccc3)C3(C2)CN(c2ccccc2)C3)n1 (centres undefined)	-11%	-7%	?	i	-4%	·
COc1ccc(NC2CCCN(CC(=O)Nc3ccc(C)cn3)C2)cc1 (centres undefined)	-28%	?	-18%	i	?	5.4*
COc1ccc(N2CC(C)(NC(C)=O)C2)cc1	·	·	·	·	·	3.5*
